Screening results (PubChem BioAssay)
TbPYK inhibitor = T. brucei pyruvate kinase inhibition; Q57TT1; TbPYK enzyme, Kinase-Glo Plus ATP luminescence, 45 min; Potency, µM (titrated, usually from 76.8 µM), for the others: at the highest dose activity, negative = inhibition, usual class: inhibitors; hit rate 0.12% among 410,000; AID 624173; further: potency means the concentration at half of the fitted maximal effect; on the % scale 0 is the no-effect control and ±100 the full control effect; nearly all actives have a fitted effect of over 50% in size
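In this concentration-response screen, enzyme-free wells defined baseline while DMSO plates tracked drift. Each reaction combined TbPYK, substrate, compound and 130 uM ADP for 45 min at room temperature. Kinase-Glo Plus luminescence gave the signal.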
Shiga inhibitor = blocks Shiga toxin action in Vero cells. Vero cells, Shiga toxin protein synthesis inhibition reporter. inhibition, % at 38.7 µM. hit rate 9.2% among 290,000. AID 2315; in the data active means inhibition mostly above about 28%, no sharp cut-off; inactive means mostly below about 43%; further: 0% is about no effect
NS1 inh = blocks influenza NS1 protein function; Potency, µM (top dose mostly 46.1 µM), inactives show at the highest dose activity, positive = more growth; hit rate 0.4% among 270,000; AID 2326; calls by dose curve; further: potency means the concentration at half of the fitted maximal effect; actives are rising curves; nearly all actives have a fitted effect of over 50% in size
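Compounds were scored for reversing the slow growth caused by influenza A NS1 in S. cerevisiae, measured by optical density at 600 nm. Assay medium contained 2% galactose at pH 6.0; NS1-free yeast of the same strain were the positive control.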
SARS PLpro yeast = blocks SARS-CoV papain-like protease in a yeast assay; S. cerevisiae expressing SARS-CoV PLpro, growth rescue; AID 485353; Potency, µM (highest dose often 32.9 µM), for the others: top-dose activity, positive = growth rescue, actives largely listed as activators; hit rate 0.19% among 330,000; calls by dose curve; further: potency means the concentration at half of the fitted maximal effect; 0% is about no effect; nearly all actives have a fitted effect of over 55% in size
CHX counter = affects cycloheximide protein synthesis inhibition readout, counter-screen. cell reporter, cycloheximide protein synthesis inhibition counterscreen. hit rate 12% among 300,000. max response, %; in the data active means max response mostly above about 13%, no sharp cut-off; inactive means mostly below about 14%; further: read at 38.3 µM for the half of the compounds with a filed dose; 0% is about no effect
LmPK inhibitor = blocks Leishmania mexicana pyruvate kinase activity. hit rate 0.37% among 290,000. AID 1721. Potency, µM (top dose mostly 57.5 µM), for inactives: at the top dose activity change, negative = inhibition, most hits filed as inhibitors. Q27686. purified LmPK, Kinase-Glo ATP luminescence, 1 h; further: potency means the concentration at half of the fitted maximal effect; on the % scale 0 is the no-effect control and ±100 the full control effect
Target sequence (Q27686 whole entry, looked up): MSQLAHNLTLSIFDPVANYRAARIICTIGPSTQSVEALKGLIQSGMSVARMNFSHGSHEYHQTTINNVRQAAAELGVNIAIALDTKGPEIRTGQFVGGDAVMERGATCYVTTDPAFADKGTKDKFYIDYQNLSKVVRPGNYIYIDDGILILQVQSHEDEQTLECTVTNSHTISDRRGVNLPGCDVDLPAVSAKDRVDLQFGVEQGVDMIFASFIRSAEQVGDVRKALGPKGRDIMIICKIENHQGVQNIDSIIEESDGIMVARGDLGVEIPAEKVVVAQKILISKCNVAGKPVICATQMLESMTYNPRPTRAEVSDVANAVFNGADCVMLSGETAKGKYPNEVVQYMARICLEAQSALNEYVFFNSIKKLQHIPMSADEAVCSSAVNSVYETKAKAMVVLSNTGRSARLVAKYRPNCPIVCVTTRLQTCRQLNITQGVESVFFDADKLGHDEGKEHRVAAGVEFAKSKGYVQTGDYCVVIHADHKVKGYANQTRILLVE
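Screened at intermediate enzyme activity to detect both inhibitors and activators: LmPK at 0.1 nM, with a 0.5 nM enzyme column as activation reference. PEP 0.5 mM, ADP 0.1 mM; ATP detected by luminescence after 1 h.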
An asterisk follows results filed as active; u = inconclusive; x = no result given; [ ] = another dose, or the depositor's remark. Shown is part of a subset that was picked to be rich in hits. Unless noted, the call rests on the fitted dose curve; in most records, active means well fitted curve in the direction sought with a large enough effect; inconclusive means small, poorly fitted or top-dose-only effect, or another doubt; inactive means no such curve, though single readings can be large; an effect the other way counts as inactive or inconclusive.

SMILES | TbPYK inhibitor | Shiga inhibitor | NS1 inh | SARS PLpro yeast | CHX counter | LmPK inhibitor
COc1ccc(C(=O)CC2SC(N)=NC2=O)cc1 (stereo not drawn) | 0.0% | 2.5 | 2.3% | -2.2% | -2.4 | -4.0%
COc1cc(Nc2ncc3c(n2)CCN(Cc2ccc(OC(C)C)c(OC)c2)C3)cc(OC)c1 | 2.4% | x | x | x | x | x
Cc1nn(CC(=O)Nc2ccc3c(c2)nc2n3CCOC2)c(=O)c2ccccc12 | 12.0% | -6.5 | -0.6% | 6.6% | 2.5 | -0.9%
CC(C)CCNC(=O)c1ccc2c(c1)ncn2C1CCCCC1 | -18.8% | 42.0* | -16.0% | -2.7% | 19.2 | 0.4%
COc1ccccc1C(=O)NNC(=O)c1cccc(Br)c1 | 1.8% | x | -24.6% | -6.3% | 35.0* | -2.4%
Cc1c(O)nc(SC2CC(=O)N(c3cc(Cl)cc(Cl)c3)C2=O)[nH]c1=O (stereo not drawn) | 0.7% | x | x | x | x | x
COc1cc(-n2c(=O)c3ccccc3n(CC(=O)c3ccc(F)cc3)c2=O)cc(OC)c1OC | 6.3% | -6.5 | x | 5.1% | 6.8 | 0.0%
Cc1ccc(-c2ccc(NC(=O)C3C4C=CC(C4)C3C(=O)O)cc2)o1 (stereo not drawn) | -0.4% | 62.2* | -14.1% | 8.3% | 46.4* | -4.6%
N/C(=N\OC(=O)COc1ccc2ccccc2c1)c1cccnc1 | -4.8% | 52.5* | -9.4% | -21.1% | 24.3* | -1.5%
O=C(CCc1c[nH]c2ccccc12)NCCc1ccc(Cl)cc1 | 6.1% | -7.3 | -20.1% | -1.9% | -1.7 | 2.7%
Cc1ccc(NC(=O)Nc2ccccc2C(N)=O)cc1 | -16.6% | 62.9* | -2.8% | 0.4% | 28.6* | 15.8µM*
COc1ccc(Br)cc1/C=C/C(=O)Nc1ccc2ccccc2c1 | -1.5% | 20.0 | 4.2% | -2.3% | 32.7* | 1.0%
O=C(COc1ccccc1Cl)Nc1nc(-c2ccc(F)cc2)ns1 | 2.1% | x | x | x | x | x
O=C(CSc1ccc([N+](=O)[O-])cn1)Nc1ccc2c(c1)OCCO2 | -4.9% | 33.8 | 4.8% | 0.5% | 17.3* | 0.0%
O=C(NCc1ccco1)c1ccc(Cn2c(=O)c3sccc3n(Cc3cccc(F)c3)c2=O)cc1 | -0.6% | 22.4 | u | 0.4% | 25.8* | 2.6%
COc1ccccc1OCC(=O)N1CCN(c2ccccc2OC)CC1 | 2.2% | -10.6 | 2.6% | x | 9.3 | 5.0%
Cc1cccc(OCC(=O)O/N=C(\N)c2ccc(Br)cc2)c1 | 1.3% | -15.9 | -3.9% | -5.2% | -3.8 | 2.6%
O=C(OCC1CC(c2ccccc2)=NO1)c1ccco1 (stereo not drawn) | 7.4% | 93.0* | 1.5% | -5.8% | 54.0* | -8.4%
NC(=NCc1ccc2c(c1)OCO2)NC(=O)c1ccccc1 | -13.9% | 1.7 | -3.1% | -0.3% | -3.2 | -3.4%
COCCn1c(SCC(=O)Nc2ccc(OC)c(S(N)(=O)=O)c2)nc2ccccc2c1=O | -0.3% | x | x | x | x | x
O=C(Nc1ccc2c(c1)OCCO2)c1ccco1 | -3.7% | 112.4* | 1.4%[9.22 µM] | -15.4% | 40.4* | 25.1µM*
Cc1cccc(-c2cccc(NC(=O)C3CCCN(Cc4cccnc4)C3)c2)c1 (stereo not drawn) | 1.7% | -8.5 | -30.9% | -4.1% | 0.9 | 5.7%
Oc1ccc(-c2cn3ccccc3n2)cc1O | u | -4.0 | 9.1% | 0.1% | 3.3 | u
CCC(C)Sc1nnc(NC(=O)c2ccco2)s1 (stereo not drawn) | -2.0% | x | x | x | x | x
CC(C)(C)c1ccc(OCC(=O)O/N=C(\N)c2ccncc2)cc1 | -1.9% | x | x | x | x | x
SMILES | TbPYK inhibitor | Shiga inhibitor | NS1 inh | SARS PLpro yeast | CHX counter | LmPK inhibitor
CC(=O)Nc1ccc(SCC(c2ccccc2)N2CCN(CC(C)C)CCC2=O)cc1 (stereo not drawn) | x | 13.9 | x | x | 15.1 | x
COc1ccc(/C=C/C(=O)O)cc1S(=O)(=O)NCc1cccnc1 | -1.1% | 13.5 | u | 6.3% | -3.2 | 3.5%
O=[N+]([O-])c1ccc(/C=C/c2ccncc2)cc1 | 6.0% | 68.4* | 4.9% | -2.5% | 30.4* | -0.8%
COc1ccc(/C=C/c2nc(-c3ccccc3O)n[nH]2)cc1 | -7.8% | 74.0* | -13.7% | -24.0% | 70.4* | -15.6%
CCN(CC)c1ccc(NC(=O)Nc2ccc(C(C)=O)cc2)cc1 | -20.6% | 42.1 | 1.3% | -3.8% | 12.7 | 3.9%
Cc1cc(O)c(C(C)C)cc1Cl | -0.4% | -11.9 | x | x | -7.3 | x
